From PubChem BioAssay (NCATS)
Results filed as inconclusive are left out. The source made the active and inactive calls. Unless noted, calls follow the shape of the dose curve; as a rule, active = well fitted curve in the direction sought with a large enough effect; inconclusive = small, poorly fitted or top-dose-only effect, or another doubt; inactive = no such curve, though single readings can be large; an effect the other way counts as inactive or inconclusive.

Legend:
[1] = Cell Viability - Jurkat (AID 426;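 active = dose-dependent loss of cell ATP signal giving a full or clear fitted curve, ranked by lower potency value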;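 also: potency is read from the fitted curve at half-maximal effect; cells exposed to compound for 40 hours at 37 °C before ATP read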); details: qHTS
In short: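 Cells of the human T-cell leukemia line Jurkat (E6-1) are seeded at 5000 per well, treated with compound across a concentration range for 40 hours at 37 °C, then lysed with CellTiter-Glo; luminescence reports ATP.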

[2] = Cell Viability - Hek293 (AID 427;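 active = compounds whose dose-response curve shows a full or clear partial loss of cell viability, called from curve shape rather than a numeric limit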;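 also: potency is read from the fitted curve at half-maximal effect; cells exposed to compound for 40 hours at 37 °C before reading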); details: qHTS
In short: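 Luminescent ATP content (CellTiter-Glo, 20 min at room temperature) was measured after a 40 hr, 37 °C compound exposure of HEK293 cells. AC50 values came from Hill-equation fits of qHTS concentration-response data normalized to DMSO and 100 uM tamoxifen.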

[3] = Cell Viability - HepG2 (AID 433; calls by dose curve;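 also: potency is read from the fitted curve at half-maximal effect; potency for ATP loss meaning cytotoxicity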); details: qHTS
In short: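 ATP luminescence (CellTiter-Glo) after 40 h compound exposure, 37 °C, HepG2, 1500 cells/well, complete medium. Normalized: DMSO = basal, 100 uM tamoxifen = 100% inhibition. AC50 via standard Hill equation.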

[4] = Cell Viability - MRC5 (AID 434; calls by dose curve;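 also: potency is read from the fitted curve at half-maximal effect; potency reflects cytotoxicity seen as loss of intracellular ATP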); details: MRC5 lung fibroblast viability, qHTS
In short: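 AC50 values come from Hill-equation fits of intracellular ATP loss, measured by CellTiter-Glo luminescence. Normal lung fibroblasts (MRC5) had 40 hr compound treatment at 37 C, normalized between DMSO and 100 uM tamoxifen.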

[5] = Cell Viability - N2a (AID 540); details: N2a mouse neuroblastoma cell viability; at 92.2 µM (top of the series);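 also: plate controls were DMSO alone for no effect and tamoxifen control for full effect; nearly all actives have a fitted effect of over 45% in size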
In short: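 Cytotoxicity was scored as loss of cellular ATP in N2a cells, a mouse neuroblastoma line. Compounds are applied in a qHTS concentration series for 40 hr at 37 °C.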

[6] = Cell Viability - HUV-EC-C (AID 542); also: % is scaled to controls: 0 for no effect and ±100 for the full control effect; nearly all actives have a fitted effect of over 35% in size
In short: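 Cells were seeded at 1000 per well and incubated 5 hr at 37 °C before compound addition. After 40 hr at 37 °C, CellTiter-Glo reagent was added for 20 min and luminescence read. AC50 values came from Hill-equation modelling.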

[7] = Cell Viability - H-4-II-E (AID 543); also: % is scaled to controls: 0 for no effect and ±100 for the full control effect; nearly all actives have a fitted effect of over 35% in size
In short: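 Cells seeded at 1500 per well and rested 5 hr; compounds added; 40 hr incubation at 37 °C; CellTiter-Glo added, 20 min at room temperature; luminescence read. Hill-equation fits gave AC50.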

[8] = Cell Viability - SH-SY5Y (AID 544); details: SH-SY5Y neuroblastoma cell viability; viability change, negative = cytotoxic: at 92.2 µM (top of the series);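 also: 0% = DMSO alone and -100% = 100 µM tamoxifen; nearly all actives have a fitted effect of over 55% in size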
In short: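 Cells were plated at 1500 per well and allowed 5 hr at 37 °C. Compounds were added across a concentration range and incubated 40 hr at 37 °C. CellTiter-Glo was added for 20 min at room temperature before luminescence reading.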

[9] = Cell Viability - Renal Proximal Tubule (AID 545); details: renal proximal tubule cells viability; at 91.7 µM (top of the series), primary cells of rat origin unless noted;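 also: 0% = DMSO only and -100% = 100 µM tamoxifen; nearly all actives have a fitted effect of over 40% in size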
In short: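 Rat kidney proximal tubule cells, freshly isolated; 1000 cells/well, 5 hr settle, compound 40 hr 37 °C. CellTiter-Glo 20 min RT, luminescence read. AC50 by standard Hill fit.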

[10] = Cell Viability - Mesenchymal (AID 546);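 also: cells exposed to compound for 40 hours before reading; 0% = DMSO only and -100% = 100 µM tamoxifen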
In short: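 CellTiter-Glo luminescence (intracellular ATP, 20 min room temperature) after 40 hr compound exposure at 37 °C of 1000 glomerulus-derived human kidney mesenchymal cells/well; AC50 values obtained by fitting qHTS concentration-response data to the Hill equation.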

[11] = Cellular Toxicity (caspase-3) HepG2 (AID 654);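 also: cells exposed to compound for 16 hours before reading; 0% = DMSO alone and 100% = caspase signal from 100 µM tamoxifen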
In short: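 Caspase 3/7 activation in HepG2 is measured as rising luminescence after a 16 hr treatment at 37 °C. Values are scaled between DMSO basal and 100 uM tamoxifen, and AC50 is fitted with the Hill equation.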

[12] = Cellular Toxicity (caspase-3) HUV-EC-C (AID 656);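 also: 0% = DMSO basal and 100% = 100 µM tamoxifen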
In short: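 Luminescent caspase-3/7 activation (aminoluciferin substrate cleavage) in HUV-EC-C cells after 16 hr compound exposure, 37°C. Signal normalized to DMSO basal and 100 uM tamoxifen as 100%; AC50 from concentration-response fitted with the Hill equation.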

[13] = Cellular Toxicity (caspase-3) SHSY5Y (AID 657);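 also: cells exposed to compound for 16 hours at 37 °C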
In short: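 Luminescent caspase-3/7 readout (aminoluciferin release) in SH-SY5Y cells after 16 h compound exposure in complete medium. Activity scaled between DMSO basal and 10 uM staurosporine as 100%; concentration-response fitted to Hill equation for AC50.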

[14] = Cellular Toxicity (caspase-3) BJ (AID 658)
In short: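 Caspase-Glo 3/7 luminescence, read 1 hr after reagent at room temperature, in normal BJ fibroblasts exposed 16 hours at 37 °C. AC50 values from Hill-equation concentration-response, scaled between DMSO basal and 10 uM staurosporine as 100%.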

[15] = Cellular Toxicity (caspase-3) MRC-5 (AID 659)
In short: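 Luminescent Caspase-Glo 3/7 read-out (1 h, room temperature) after a 16 h, 37 °C compound exposure of MRC-5 lung fibroblasts at 1500 cells/well. Concentration-response AC50 from Hill equation; 0% DMSO, 100% 10 uM staurosporine.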

[16] = Cellular Toxicity (caspase-3) Mesangial (AID 660);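 also: combined caspase 3 and 7 activity read by Caspase-Glo luminescence; cells exposed to compound for 16 h before the caspase read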
In short: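 Seed cells derived from normal human renal glomeruli, incubate 5 h, add compounds across concentrations and incubate 16 h at 37 °C. Caspase 3/7 activation is then quantified by luciferase light, with AC50 derived by Hill modeling.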

[17] = Cellular Toxicity (caspase-3) SK-N-SH (AID 661)
In short: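 Cells were seeded and incubated 5 hr at 37 °C, dosed with compound over a concentration range for 16 hr, then given Caspase-Glo 3/7 reagent for 1 hr at room temperature before luminescence reading.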

[18] = Cellular Toxicity (caspase-3) H-4-II-E (AID 663);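 also: cells exposed to compound for 16 hr before readout; 0% = DMSO basal and 100% = 100 µM tamoxifen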
In short: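 Caspase 3/7 activation measured by luminescent aminoluciferin substrate cleavage after 16 hr compound treatment of H-4-II-E cells in complete medium. Increase normalized between DMSO (basal) and 100 uM tamoxifen (100%); Hill-equation AC50 from concentration-response.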

[19] = Cellular Toxicity (caspase-3) Hek293 (AID 664);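 also: cells exposed to compound for 16 h at 37 °C before readout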
In short: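 qHTS, HEK293 (human embryonic kidney), 16 h cpd exposure in complete medium. Caspase-3/7 activation = luminescence increase; normalized to DMSO/100 uM tamoxifen; Hill-fit AC50.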

[20] = Cellular Toxicity (caspase-3) N2a (AID 665); details: N2a cells, luminescence, normalized: DMSO 0%, 10 µM staurosporine 100%; at 92.2 µM (top of the series);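 also: compound exposure lasted 16 h at 37 °C before readout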
In short: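 Caspase-3/7 activation, measured as increased luminescence from aminoluciferin release, is quantified in mouse N2a cells exposed to compounds for 16 h. Values are normalized to DMSO and 10 uM staurosporine, with AC50 derived by Hill modelling.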

[21] = Cellular Toxicity (caspase-3) NIH 3T3 (AID 666);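 also: 0% = DMSO basal and 100% = 100 µM tamoxifen stimulation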
In short: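 Cells were plated at 1000 per well and incubated 5 hr at 37°C, then compound was added for 16 hr. Caspase-Glo 3/7 reagent followed for 20 min at room temperature before luminescence was read.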

[22] = biological target: Cytochrome P450 3A4 (Homo sapiens) (UniProt P08684); test: qHTS Assay for Inhibitors and Substrates of Cytochrome P450 3A4 (AID 884); also: % is scaled to controls: 0 for no effect and ±100 for the full control effect; nearly all actives have a fitted effect of over 50% in size
In short: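 Luminescent readout of luciferin produced by CYP3A4 (20 nM) dealkylation of Luciferin-PPXE, 25 uM (its KM). NADPH-driven reaction ran 60 min at RT after 10 min compound preincubation; data scaled to 57 uM ketoconazole as 100% inhibition.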

[23] = Cell Viability - LYMP2-001 (AID 921);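 also: cells exposed to compound for 24 h at 37 °C; 0% = DMSO only and full inhibition = tetraoctylammonium bromide control wells; nearly all actives have a fitted effect of over 70% in size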
In short: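 CellTiter-Glo luminescence (intracellular ATP) after 24 hr compound exposure at 37 C, 2500 lymphoblastoid cells/well in complete medium. AC50 fitted with standard Hill equation; tetraoctylammonium bromide positive control.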

Chain of Cytochrome P450 3A4 (Homo sapiens) (P08684 whole entry, looked up): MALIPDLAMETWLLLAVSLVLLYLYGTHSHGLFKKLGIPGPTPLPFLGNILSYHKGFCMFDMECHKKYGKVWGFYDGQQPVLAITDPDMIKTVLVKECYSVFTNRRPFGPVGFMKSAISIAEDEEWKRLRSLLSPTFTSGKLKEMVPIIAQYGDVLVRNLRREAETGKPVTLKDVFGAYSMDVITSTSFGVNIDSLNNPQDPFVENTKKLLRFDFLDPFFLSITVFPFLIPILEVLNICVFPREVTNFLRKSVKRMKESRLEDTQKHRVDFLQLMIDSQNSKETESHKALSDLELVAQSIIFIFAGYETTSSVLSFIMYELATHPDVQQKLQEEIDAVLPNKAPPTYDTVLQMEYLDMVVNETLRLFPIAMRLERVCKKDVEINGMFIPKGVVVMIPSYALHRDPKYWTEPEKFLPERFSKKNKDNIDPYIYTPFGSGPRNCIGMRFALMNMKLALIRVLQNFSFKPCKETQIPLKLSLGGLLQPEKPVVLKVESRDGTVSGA

CCCOC(=O)c1ccccc1C(=O)OCCC
inactive: Potency [1] > 92 µM | Potency [2] > 92 µM | Potency [3] > 92 µM | Potency [4] > 92 µM | activity change, negative = cytotoxicity [5] -15% | Potency [6] | Potency [7] | Potency [8] | activity change, negative = cytotoxicity [9] -1.75% | outcome [10] | outcome [11] | outcome [12] | outcome [13] | outcome [14] | outcome [15] | outcome [16] | outcome [17] | outcome [18] | outcome [19] | caspase-3 activation [20] 2.99% | outcome [21] | Potency [22] | Potency [23]
